Assay outcomes (PubChem)
Rab9 promoter act = Rab9 promoter activation; Potency, µM (highest dose often 9.22 µM), inactives show at the highest dose activation, negative = inhibition, most hits filed as activators; 320,000 compounds, 2.8% hits; Huh7 Rab9 promoter-luciferase reporter, luminescence, 24 h; AID 485297; note: % of control where 0% means no effect; nearly all actives have a fitted effect of over 60% in size
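Quantitative HTS format; Huh7 Rab9-luciferase reporter cells (1500/well) receive compound 2 h post-plating, incubate 24 h at 37 °C, then get luciferase reagent for 10 min before luminescence reading.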
SMN2 splice up = enhancers of SMN2 splice variant expression; Potency, µM (series often up to 46.1 µM), for the others: at the highest dose activity change, positive = activation, hits mostly activators; HEK293 SMN2-luciferase splicing reporter, luminescence, 30-36 h; 210,000 compounds, 2.8% hits; note: % of control where 0% means no effect; nearly all actives have a fitted effect of over 55% in size
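HEK293 cells carry an SMN2 […]–luciferase reporter in which exon 7 inclusion puts luciferase in frame. Cells were plated 10-12 h before compound addition, then incubated 30-36 h at 37C. ONE-Glo luminescence was read; sodium butyrate at 4.5 mM final served as control.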
FLuc modulator = counter-screen for miR-21 project: firefly luciferase inhibitors or activators | Potency, µM (top dose mostly 57.5 µM), without a hit: at the highest dose activity change, negative = inhibition, hits mostly inhibitors | purified FLuc, Km substrates, luminescence inhibition | 360,000 compounds, 6.9% hits;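 note: plate controls were vehicle for no effect and reference inhibitor for full effect; nearly all actives have a fitted effect of over 55% in size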
Target sequence (P08659 whole entry, looked up): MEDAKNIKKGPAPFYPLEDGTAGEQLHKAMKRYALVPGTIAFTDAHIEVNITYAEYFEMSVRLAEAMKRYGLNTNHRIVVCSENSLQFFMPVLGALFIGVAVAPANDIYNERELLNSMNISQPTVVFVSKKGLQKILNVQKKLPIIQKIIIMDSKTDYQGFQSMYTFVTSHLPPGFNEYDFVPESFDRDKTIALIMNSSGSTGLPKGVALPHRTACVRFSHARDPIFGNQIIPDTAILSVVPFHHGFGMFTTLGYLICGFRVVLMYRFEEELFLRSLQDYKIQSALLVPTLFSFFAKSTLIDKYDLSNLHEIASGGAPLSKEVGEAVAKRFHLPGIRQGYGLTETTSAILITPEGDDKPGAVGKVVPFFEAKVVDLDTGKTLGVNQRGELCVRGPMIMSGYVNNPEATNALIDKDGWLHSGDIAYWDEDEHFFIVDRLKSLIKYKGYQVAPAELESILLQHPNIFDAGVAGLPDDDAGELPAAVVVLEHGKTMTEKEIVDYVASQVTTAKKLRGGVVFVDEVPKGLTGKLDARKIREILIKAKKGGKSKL
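Purified P. pyralis luciferase, 10 nM final, with Km-level 10 uM D-luciferin and 10 uM ATP in 50 mM Tris acetate pH 7.5, 10 mM Mg acetate, 0.01% Tween-20, 0.05% BSA; 6-point qHTS titration about 60 µM downward; luminescence read.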
NPC1 promoter act = NPC1 promoter activation | 320,000 compounds, 2.4% hits | Potency, µM (series often up to 9.22 µM), without a hit: top-dose activation, actives largely listed as activators | Huh7 NPC1 promoter luciferase reporter, 24 h | AID 485313; note: % of control where 0% means no effect; nearly all actives have a fitted effect of over 60% in size
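Readout is luciferase luminescence, reflecting NPC1 promoter activation in stably transfected Huh7 cells after 24 h compound exposure at 37 °C in reduced-serum medium with 10% FBS.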
ELG1 genotoxic = induces genotoxicity in HEK293T cells with luciferase-tagged ELG1; HEK293T ELG1-luciferase reporter, luminescence, 16 h; Potency, µM (doses to about 46 µM), inactives show top-dose activity change, positive = activation, hits mostly activators; 330,000 compounds, 1.3% hits; note: % of control where 0% means no effect; nearly all actives have a fitted effect of over 60% in size
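Screening used a luciferase reporter fused to human ELG1 in HEK293T cells. Luminescence was read on a CCD plate imager after 16 hr exposure and 30 min ONE-Glo incubation.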
* hit, by the source's call; u = inconclusive; x = no result given; [ ] = dose if it differs, or a comment. Sampled rows, rich in hits. Any-hit rate of the full collection: about 7.4%. Calls come from the whole dose curve; as a rule, active = well fitted curve in the direction sought with a large enough effect; inconclusive = small, poorly fitted or top-dose-only effect, or another doubt; inactive = no such curve, though single readings can be large; an effect the other way counts as inactive or inconclusive. Potency is the fitted concentration of half-maximal effect.

SMILES	Rab9 promoter act	SMN2 splice up	FLuc modulator	NPC1 promoter act	ELG1 genotoxic
Cc1nnc(SCC(=O)Nc2nnc(-c3ccccc3)o2)s1	2%	x	19µM*	2%	6%
CCOc1ccc(C2CC(=O)Nc3c2c(=O)[nH]c2ncnn32)cc1 (stereo not given)	x	-3%	-7%	x	x
Nc1ccc2oc(=O)c(-c3ccccc3)cc2c1	19%	x	u	u	u
CCOC(=O)CNC(=O)c1ccc2c(c1)OCCO2	u	18%	19µM*	u	u
O=C1CC(c2cccs2)Sc2nc3ccccc3n21 (stereo not given)	0%	u	3.4µM*	-3%	u
COc1cccc(NC(=O)CSc2nnc(-c3ccc(C)cc3)o2)c1	u	16µM*	-2%	17%	10µM*
N/C(=N\N=C\c1ccc([N+](=O)[O-])cc1)c1nonc1N	1.4µM*	x	u	1.6µM*	5.2µM*
Oc1ccccc1N1CCN(c2ccc3ccccc3n2)CC1	0.4µM*	x	5.4µM*	1.3µM*	u
Cn1c(CN2CCCC2)nc2cc(NC(=O)c3ccco3)ccc21	u	u	u	24%	15µM*
COc1ccc(C(=O)Nc2nc3c(s2)CCCC3)cc1Cl	x	x	2.4µM*	x	x
Brc1ccccc1/C=N/Nc1ccccn1	19%	u	u	1%	u
CCN(CC)C(=O)COc1ccc2c(-c3ccccc3)cc(=O)oc2c1	-3%	x	-7%	-5%	0%
Cc1ccc(-n2nc(CO)c(C(=O)NCc3cccnc3)n2)cc1	x	-27%	-3%	x	x
CCc1ccc(NC(=O)C2CCCN2S(=O)(=O)c2ccc3c(c2)C(C)(C)C(=O)N3C)cc1 (stereo not given)	6%	x	-3%	5%	1%
Cc1c(N)cccc1-c1nc2ccccc2[nH]1	30%	10µM*	24µM*	25%	18%
NC(=O)c1c(NC(=O)c2cccc(N3C(=O)CCC3=O)c2)sc2c1CCCCC2	u	x	0.95µM*	30%	15%
COc1cc(C(=O)Nc2nc3ccc(S(C)(=O)=O)cc3s2)cc(OC)c1C	1%	x	-10%	0%	-2%
Cc1ccc(C(=O)c2ccc(N3CCOCC3)c(F)c2)cc1	30%	-39%	17µM*	19%	9%
NC(=O)c1cc(-c2ccccc2)nc2ccc(Br)cc12	2%	x	5%	2%	6%
Fc1ccccc1N1CCN(c2ncnc3onc(-c4cccc(Cl)c4)c23)CC1	x	12%	1%	x	x
COc1ccc(/C=N/NC(=O)c2nc(-c3ccccc3)cc(-c3ccccc3)n2)cc1OC	-3%	-37%	2.4µM*	3%	-1%
CCOc1ccc(NC(=O)Cc2ccc(-n3c(C)nc4cccnc43)cc2)cc1	x	x	0%	x	x
CCOc1ccc(-n2nc3cc(C)c(N)cc3n2)cc1	0.45µM*	x	0.34µM*	0.45µM*	u
COC(=O)c1ccc(OC(=O)c2cccs2)cc1	3%	7%	24µM*	-21%	3%
Cc1ccc(/C=C/C(=O)Nc2cc(S(N)(=O)=O)ccc2O)cc1	17%	2%	15µM*	4%	1%
SMILES	Rab9 promoter act	SMN2 splice up	FLuc modulator	NPC1 promoter act	ELG1 genotoxic
CC(C)Oc1ccc(Cc2cnc(=S)[nH]c2N)cc1	-3%	u	3%	-4%	2%
CC(C)CNC(=O)[C@H](Cc1ccccc1)NC(=O)c1cccs1	1%	x	2%	2%	-4%
O=C(Nc1ccc(O)cc1C(=O)O)c1ccc(NC(=O)c2ccco2)cc1	-3%	x	u	1%	-5%
O=C1CC(=C2c3ccccc3-c3ccccc32)C(=O)N1CCCCN1CCN(c2ccccc2)CC1	3%	-24%	3%	-4%	-9%
CSc1nc2ccc3nc(NC(=O)c4cccs4)sc3c2s1	4µM*	7%	2.1µM*	3.2µM*	u
CC(C)(C)c1ccc(C2=NC(=O)C(CC(=O)O)S2)cc1 (stereo not given)	17%	x	1.7µM*	12%	0%
COC(=O)c1sccc1NC(=O)C1C2C=CC(C2)C1C(=O)O (stereo not given)	-1%	-29%	12%	-2%	2%
CC1CCN(c2nc3ccc(C(=O)NCc4ccccc4)cc3s2)CC1	x	-24%	12µM*	x	x
CN(c1nc(-c2ccc(Br)cc2)cs1)C1CCS(=O)(=O)C1 (stereo not given)	u	18%	24µM*	u	5%
COc1ccc(CCNC(=O)c2ccccc2)cc1	27%	x	u	26%	8%
Cc1ccc(S(=O)(=O)N[C@H](C(=O)O)C(C)C)cc1	x	-19%[9.22 µM]	x	x	x
COc1cccc(CN2C(=O)CCC2(C)C(=O)NC2CCCC2)c1 (stereo not given)	-2%	-10%	0%	1%	3%
COc1ccc(/C=N/n2cnnc2SCc2ccc(OC)cc2)cc1	-2%	-5%	13µM*	4%	1%
CC(C)COc1ccc(-c2nnn(CC(=O)N3CCCC3)n2)cc1	20%	9%	12µM*	18%	u
COc1ccc(-c2nc3ccccc3s2)cc1O	5%	-46%	0.15µM*	u	0.65µM*
O=C(NCCCn1cccn1)C1CCC(=O)N(CCc2ccccc2)C1 (stereo not given)	-4%	x	-2%	-3%	-1%
N=C1N(/N=C/c2ccccc2)C(=Nc2ccccc2)C(=S)N1c1ccccc1	u	u	u	29%	11%
Cc1cc(NC(=O)c2cnccn2)no1	15%	-21%	2%	-1%	-1%
Cc1ccc(NC(=O)c2ccc(Cl)cc2Cl)cc1O	u	x	8.5µM*	u	u
Cc1ccc(NC(=O)Cc2ncon2)cc1Cl	17%	x	15µM*	8%	5%
CC(C)(C)OC(=O)[C@H](C1N[C@@H](C(=O)O)C(C)(C)S1)N1C(=O)c2ccccc2C1=O (stereo not given in full)	x	-1%[9.22 µM]	x	x	x
c1ccc(-c2c3ccccc3nc3[nH]c4ccccc4c23)cc1	-2%	-19%	-22%	0%	2%
C=C1c2ccccc2NC(=O)N1c1ccc(OC)cc1	0%	x	3%	-5%	9%
CC(C)(C)c1ccc(C(=O)NC2CCS(=O)(=O)C2)cc1 (stereo not given)	20%	x	-15%	9%	3%
COc1ccc(N/C(C)=C/C(=S)Nc2ccccc2)cc1	2%	11%	11µM*	2%	12%
COc1ccc(NC(=O)CSc2cn(CC(=O)N3CCCCC3)c3ccccc23)c(OC)c1	x	x	-12%	x	x
CCOCCO	x	4%	x	x	x
CCN(C(=O)C(C)Sc1nnc(-c2ccncc2)n1C)C1CCCCC1 (stereo not given)	x	x	x	x	1%
